Screening data deposited in PubChem BioAssay by Broad Institute.
Most compounds without a hit are left out; they make up all but 6.7% or so of the library.
T cruzi growth-1 = blocks T. cruzi growth in NIH3T3 culture; T. cruzi beta-gal in NIH3T3, GalScreen luminescence, 90 h; actives 5.9% (n = 77,000); inhibition, % at 8.34 µM;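 active = mean inhibition above about 93%, with at least 55% of replicates each passing it, limit read from the data, passing the limit was not always enough; inconclusive = only one of those two conditions holds; inactive = neither condition holds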
Pf Dd2 inh = blocks growth of Plasmodium falciparum Dd2 parasites | P. falciparum Dd2 growth, SYBR Green, 72 h; hits give low values | activity change, % at 10 µM | actives 2.3% (n = 94,000) | AID 1159554; in the data active = activity change below about -80%; inconclusive = no clear call, values can overlap the other calls
C diff HTS = C. difficile growth inhibition | growth activity, negative = inhibition, % at 16 µg/mL (by protocol) | Clostridium difficile clinical isolate growth, OD600, 24 h; hits give low values | actives 0.25% (n = 86,000) | AID 1259249;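 active = mean growth activity at or below -80% and every replicate also at or below -80%; inconclusive = mean at or below -80% but some replicate above -80%; inactive = mean growth activity above -80%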
T cruzi growth-2 = inhibitors of T. cruzi proliferation; inhibition, % at 8.35 µM; T. cruzi beta-gal in NIH3T3, GalScreen luminescence, 90 h; shares compounds with T cruzi growth-1; actives 72% (n = 5,600); AID 651739;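 active = mean replicate inhibition above about 95% and at least 55% of replicates individually reaching it, limit read from the data; inconclusive = only one of the two criteria is met; inactive = neither criterion is met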
T cruzi growth-3 = inhibitors of T. cruzi proliferation; shares compounds with T cruzi growth-1; T. cruzi beta-gal in NIH3T3, GalScreen luminescence, 90 h; inhibition, % at 2.09 µM; actives 21% (n = 5,600);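 active = mean inhibition above about 95%, with at least 55% of replicates also reaching it, limit read from the data; inconclusive = meets just one of the two conditions; inactive = meets neither condition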
NIH3T3 tox = cytotoxicity in mouse NIH/3T3 fibroblasts; shares compounds with T cruzi growth-1; NIH/3T3 viability, CellTiter-Glo ATP luminescence, 90 h; cytotoxicity (signal decrease), % at 8.35 µM; actives 14% (n = 5,600);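 active = mean signal decrease across replicates above about 35% based on untreated-well scatter, with enough replicates individually passing, limit read from the data; inconclusive = no rule stated though some were filed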
3T3 cytotox 2 = NIH/3T3 (mouse) viability loss; shares compounds with T cruzi growth-1; NIH/3T3 viability, CellTiter-Glo ATP luminescence, 90 h; inhibition, % at 24.9 µM; actives 56% (n = 5,600);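 active = mean loss of cell viability signal at or above a set limit, and enough replicates individually reaching it; inconclusive = meets only the mean limit or only the replicate share; inactive = meets neither condition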
Of the large screens only hits and unclear results are named; the others gave an inactive call (follow-up assays come after a bar, where shown).

C[C@H](CO)N1C[C@H](C)[C@H](CN(C)C(=O)Nc2ccc(C(F)(F)F)cc2)OCCCC[C@H](C)Oc2ccc(NS(=O)(=O)c3ccc(Cl)cc3)cc2C1=O	none
CC(C)CC#Cc1ccc2c(c1)O[C@@H](CN(C)Cc1ccccn1)[C@@H](C)CN([C@@H](C)CO)S2(=O)=O	T cruzi growth-1 116 (no result: C diff HTS) | T cruzi growth-2 105 | T cruzi growth-3 inactive | NIH3T3 tox inactive | 3T3 cytotox 2 102
CCS(=O)(=O)N1CC(=O)N2[C@@H](CO)[C@H](c3ccc(-c4cccc(F)c4)cc3)[C@@H]2C1	none (no result: T cruzi growth-1)
Cc1ccc(-c2ccc([C@H]3[C@@H](CO)N4CCCCN(C(=O)Nc5ccccc5)C[C@H]34)cc2)cc1	none
COc1ccc(NC(=O)Nc2ccc3c(c2)C(=O)N([C@H](C)CO)C[C@@H](C)[C@H](CN(C)C)OCCCC[C@@H](C)O3)cc1	none
CCC(=O)N[C@H]1C=C[C@@H](CC(=O)NCc2ccccc2OC)O[C@@H]1CO	none
C[C@@H]1CN([C@@H](C)CO)C(=O)Cc2cc(NS(C)(=O)=O)ccc2O[C@H]1CN(C)Cc1ccc(C(=O)Nc2ccccc2N)cc1	none
CCCC#Cc1ccc([C@H]2[C@@H](CO)N(C(=O)NC(C)C)[C@@H]2CNC(C)=O)cc1	none (no result: T cruzi growth-1)
COc1ccccc1NC(=O)N[C@@H]1CC[C@@H](CCn2cc(-c3cccnc3)nn2)O[C@H]1CO	none (no result: C diff HTS)
CCCNC(=O)N1[C@@H](C#N)[C@H](c2ccc(C#Cc3ccc(F)cc3)cc2)[C@@H]1CO	T cruzi growth-1 103 | T cruzi growth-2 105 | T cruzi growth-3 inactive | NIH3T3 tox inactive | 3T3 cytotox 2 40
COc1ccc(NC(=O)N(C)C[C@@H]2Oc3ccc(NC(=O)C4CCCCC4)cc3CC(=O)N([C@@H](C)CO)C[C@H]2C)cc1	none
CCCN(C)C[C@H]1Oc2cc(-c3ccc(C#N)cc3)ccc2S(=O)(=O)N([C@@H](C)CO)C[C@H]1C	none (no result: T cruzi growth-1)
CCCNC(=O)N1CC2(CCN(Cc3cccc(OC)c3)CC2)c2c(n(C)c3cc(OC)ccc23)[C@H]1CO	none (no result: T cruzi growth-1)
C[C@@H]1CCCCO[C@H](CN(C)S(=O)(=O)c2ccc(F)cc2)[C@H](C)CN([C@@H](C)CO)C(=O)c2cc(NS(=O)(=O)c3ccc(F)cc3)ccc2O1	T cruzi growth-1 109.6 | T cruzi growth-2 112.9 | T cruzi growth-3 inactive | NIH3T3 tox inactive | 3T3 cytotox 2 inactive
C[C@@H]1CCCCO[C@@H](CN(C)Cc2ccc(Cl)c(Cl)c2)[C@H](C)CN([C@H](C)CO)C(=O)c2cc(N(C)C)ccc2O1	T cruzi growth-1 98.5 (no result: C diff HTS) | T cruzi growth-2 105.9 | T cruzi growth-3 inactive | NIH3T3 tox inactive | 3T3 cytotox 2 102.7
Cc1noc(C)c1NC(=O)Nc1ccc2c(c1)C(=O)N([C@H](C)CO)C[C@H](C)[C@@H](CN(C)Cc1ccc(Cl)c(Cl)c1)OCCCC[C@H](C)O2	none
C[C@H]1CN([C@@H](C)CO)C(=O)c2cc(NC(=O)Nc3cccc4ccccc34)ccc2O[C@H]1CN(C)S(=O)(=O)c1ccc(F)cc1	none
CCNC(=O)[C@H]1[C@H](CO)[C@H]2Cn3c(ccc(-c4ccccc4)c3=O)[C@@H]1N2Cc1cccnc1	none
COc1ccc(-c2ccc3c(c2)O[C@@H](CN(C)C)[C@H](C)CN([C@@H](C)CO)S3(=O)=O)cc1	none
N#C[C@H]1N[C@@H](CO)[C@H]1c1ccc(C#Cc2ccccc2F)cc1	T cruzi growth-1 100 | T cruzi growth-2 103 | T cruzi growth-3 109 | NIH3T3 tox inactive | 3T3 cytotox 2 inactive
C[C@H](CO)N1C[C@H](C)[C@H](CN(C)S(=O)(=O)c2cccs2)OCCCC[C@H](C)Oc2ccc(N(C)C)cc2C1=O	none
O=C(C[C@@H]1C[C@H]2c3cc(NS(=O)(=O)c4ccc(F)cc4)ccc3O[C@H]2[C@H](CO)O1)N1CCc2ccccc2C1	T cruzi growth-1 inconclusive | T cruzi growth-2 inactive | T cruzi growth-3 inactive | NIH3T3 tox inactive | 3T3 cytotox 2 inactive
C[C@H](CO)N1C[C@H](C)[C@H](CN(C)S(C)(=O)=O)Oc2c(NS(=O)(=O)c3cn(C)cn3)cccc2C1=O	none (no result: C diff HTS)
CCN1[C@@H]2c3ccc(-c4ccc(F)cc4)c(=O)n3C[C@@H]2[C@@H](CO)[C@@H]1C(=O)Nc1ccccc1	none (no result: T cruzi growth-1)
C[C@@H]1CN([C@@H](C)CO)C(=O)c2cc(NC(=O)CCC(F)(F)F)ccc2O[C@@H](C)CCCCO[C@H]1CN(C)Cc1ccc(C(=O)O)cc1	none
C[C@H]1CN([C@@H](C)CO)C(=O)c2c(c3ccccc3n2C)-c2ccccc2CO[C@H]1CN(C)S(=O)(=O)c1cccs1	none
O=C(C[C@@H]1C[C@@H]2c3cc(NS(=O)(=O)c4ccc(F)cc4)ccc3O[C@@H]2[C@@H](CO)O1)N1CCCCC1	none (no result: T cruzi growth-1)
COCC(=O)N1CC[C@@H]2[C@H]1c1cc(-c3cccc(OC)c3)ccc1N(C)[C@@H]2CO	T cruzi growth-1 117 | T cruzi growth-2 107 | T cruzi growth-3 inactive | NIH3T3 tox inactive | 3T3 cytotox 2 inactive
C[C@@H]1CCCCO[C@H](CN(C)Cc2ccc(Cl)c(Cl)c2)[C@@H](C)CN([C@@H](C)CO)C(=O)c2cc(N(C)C)ccc2O1	T cruzi growth-1 105.9 (no result: C diff HTS) | T cruzi growth-2 100.3 | T cruzi growth-3 106.0 | NIH3T3 tox inactive | 3T3 cytotox 2 105.7
N#C[C@@H]1[C@@H](c2ccc(C#CC3CCCC3)cc2)[C@H](CO)N1S(=O)(=O)c1ccccc1	T cruzi growth-1 97.4 | T cruzi growth-2 95.2 | T cruzi growth-3 106.9 | NIH3T3 tox inactive | 3T3 cytotox 2 104.5
CCN1[C@@H]2c3ccc(C4=CCCCC4)c(=O)n3C[C@@H]2[C@@H](CO)[C@@H]1C(=O)NC1Cc2ccccc2C1	T cruzi growth-1 105 | T cruzi growth-2 106 | T cruzi growth-3 inactive | NIH3T3 tox inactive | 3T3 cytotox 2 41
CN(C)C(=O)[C@H]1[C@H](CO)[C@H]2Cn3c(ccc(C4=CCCCC4)c3=O)[C@H]2N1Cc1ccccn1	T cruzi growth-1 active (no result: Pf Dd2 inh) | T cruzi growth-2 inactive | T cruzi growth-3 inactive | NIH3T3 tox inactive | 3T3 cytotox 2 inactive
CC=Cc1ccc2n(c1=O)C[C@H]1[C@H](CO)[C@@H](C(=O)NCC3CC3)N(Cc3cccnc3)[C@@H]21 (mixture of isomers)	none
C[C@@H]1CCCCO[C@@H](CN(C)Cc2ccc(C(F)(F)F)cc2)[C@@H](C)CN([C@H](C)CO)C(=O)c2cc(NC(=O)Nc3ccc4c(c3)OCO4)ccc2O1	T cruzi growth-1 100 (no result: C diff HTS) | T cruzi growth-2 101 | T cruzi growth-3 inactive | NIH3T3 tox inactive | 3T3 cytotox 2 inactive
C[C@H](CO)N1C[C@H](C)[C@H](CN(C)S(=O)(=O)c2cccs2)Oc2ncc(C#Cc3ccc(C(F)(F)F)cc3)cc2C1=O	none (no result: C diff HTS)
